IL1B secr inh – blocks inflammasome-driven IL-1 beta release; AID 743279; activity change, % at 57.5 µM; THP-1 LPS/ATP IL-1B secretion, AlphaLISA, 16 h; hits give low values; 360,000 compounds, 4.7% hits; in the data active means activity change below about -50%; inconclusive means mostly about -30% to -49%; further: on the % scale 0 is the no-effect control and ±100 the full control effect
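Secreted IL-1B measured by AlphaLISA bead assay after 16 h compound exposure of THP-1 cells; compounds (final up to 57.5 uM) added 1 h before LPS (250 ng/mL) and ATP (1.25 mM) stimulation; lower signal means less secretion.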
TGFb inhibitor – TGF-b pathway inhibition. HepG2 CAGA-GFP TGF-b/SMAD3 reporter, GFP fluorescence, 18 h; TGF-beta stimulated, 500 pg/mL final. Potency, µM (top dose mostly 46.1 µM), for the others: top-dose activity, negative = inhibition, most hits filed as inhibitors. 410,000 compounds, 1.2% hits. AID 588855; further: potency means the concentration at half of the fitted maximal effect; on the % scale 0 is the no-effect control and ±100 the full control effect; nearly all actives have a fitted effect of over 65% in size
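Read-out: total well GFP (ex488/em500-530) summed from mean per-cell fluorescence. Cells: HEPG2 CAGA-GFP, 1% FBS DMEM, 18 h at 37 degrees C with 500 pg/mL final TGF-beta. Unstimulated wells served as the full-inhibition control; stimulated DMSO wells = 0%.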
TDP1 inh – TDP1 (human) enzyme inhibition; Q9NUW8; recombinant TDP1, AlphaScreen DNA substrate cleavage; Potency, µM (highest dose often 130 µM), inactives show at the highest dose activity change, negative = inhibition, hits mostly inhibitors; 350,000 compounds, 0.28% hits; further: potency means the concentration at half of the fitted maximal effect; on the % scale 0 is the no-effect control and ±100 the full control effect; nearly all actives have a fitted effect of over 40% in size
Target sequence (Q9NUW8 whole entry, looked up): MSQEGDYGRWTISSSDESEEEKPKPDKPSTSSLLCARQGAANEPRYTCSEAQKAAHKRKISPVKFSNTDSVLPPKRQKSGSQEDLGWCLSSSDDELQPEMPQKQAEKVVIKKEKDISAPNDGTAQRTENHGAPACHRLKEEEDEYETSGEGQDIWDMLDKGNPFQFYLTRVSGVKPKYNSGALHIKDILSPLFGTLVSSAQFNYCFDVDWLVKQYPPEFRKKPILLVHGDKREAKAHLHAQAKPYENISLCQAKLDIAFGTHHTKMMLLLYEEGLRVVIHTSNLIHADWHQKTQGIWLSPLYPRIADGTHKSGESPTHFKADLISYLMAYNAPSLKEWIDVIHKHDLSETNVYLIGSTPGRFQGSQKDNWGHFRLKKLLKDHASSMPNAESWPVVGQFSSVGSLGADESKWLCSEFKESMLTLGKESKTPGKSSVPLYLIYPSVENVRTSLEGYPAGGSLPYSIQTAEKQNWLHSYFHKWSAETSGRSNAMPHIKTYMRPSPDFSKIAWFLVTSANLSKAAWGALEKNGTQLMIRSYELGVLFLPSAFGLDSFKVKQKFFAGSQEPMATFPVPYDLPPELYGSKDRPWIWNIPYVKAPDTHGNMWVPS
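Steps: enzyme plus compound, 15 min RT; add biotin/phosphotyrosine-FITC oligonucleotide (15 nM final), react 5 min; add donor/acceptor beads (10 ug/ml final), 10 min; read AlphaScreen. Tdp1 at 1 nM final.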
TDP1 cell CPT – growth inhibition of DT40 Tdp1-/-;hTDP1 cells with camptothecin (screen for TDP1 inhibitors); Potency, µM (doses to about 46.2 µM), inactives show at the highest dose activity change, negative = growth inhibition, actives largely listed as inhibitors; chicken DT40 Tdp1-/-;hTDP1 cells + 20 nM CPT, ATP luminescence, 48 h; 420,000 compounds, 12% hits; AID 686979; further: potency means the concentration at half of the fitted maximal effect; on the % scale 0 is the no-effect control and ±100 the full control effect; nearly all actives have a fitted effect of over 55% in size
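Chicken DT40 Tdp1-/- cells stably complemented with human TDP1 were seeded at 400 cells/well in medium containing 20 nM camptothecin, exposed to pin-transferred compounds, and grown at 37 °C for at least 48 hr. Viability was read as ATP luminescence.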
HepG2 viability – HepG2 cytotoxicity, counter-screen for TGF-b inhibitors; HepG2 CAGA-GFP viability, ATP luminescence, 18 h; Potency, µM (top dose mostly 46.1 µM), for inactives: at the highest dose activity change, negative = cytotoxicity, usual class: cytotoxic; 410,000 compounds, 0.76% hits; AID 588856; further: potency means the concentration at half of the fitted maximal effect
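CellTiter-Glo luminescence gave cytotoxicity after 18 hours at 37 degrees C. The cells were HepG2 CAGA-GFP in 1% FBS DMEM, stimulated with 500 pg/mL TGF-beta after compound addition. %Activity was normalised to no-cell wells (complete cell-killing) and DMSO (no toxicity), and curves were fitted and classified.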
TDP1 cell noCPT – qHTS for Inhibitors of human tyrosyl-DNA phosphodiesterase 1 (TDP1): qHTS in cells in absence of CPT; DT40 Tdp1-/- hTDP1 cells, no CPT, ATP luminescence, 48 h; Potency, µM (series often up to 46.2 µM), inactives show at the top dose activity change, negative = growth inhibition, hits mostly inhibitors; 420,000 compounds, 15% hits; AID 686978, 2013; further: potency means the concentration at half of the fitted maximal effect; on the % scale 0 is the no-effect control and ±100 the full control effect; nearly all actives have a fitted effect of over 55% in size
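Compound effects on proliferation are scored in DT40 Tdp1-/-;hTDP1 cells in the absence of CPT. ATP levels (CellTiter-Glo luminescence) are recorded after a ≥48 hr, 37 °C incubation.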
* hit, by the source's call; ? = inconclusive; / = no result shown; [ ] = another dose, or the depositor's remark. Only some compounds are listed: those with a hit (about 18% of all), similar ones and a draw of the others. Unless noted, the call rests on the fitted dose curve; in most records, active means well fitted curve in the direction sought with a large enough effect; inconclusive means small, poorly fitted or top-dose-only effect, or another doubt; inactive means no such curve, though single readings can be large; an effect the other way counts as inactive or inconclusive.

SMILES	IL1B secr inh	TGFb inhibitor	TDP1 inh	TDP1 cell CPT	HepG2 viability	TDP1 cell noCPT
O=S(=O)(Cc1cc(N2CCOCC2)nc(-c2ccccn2)n1)c1ccccc1	-12.4	-27.1%	3.8%	10.3µM*	-34.4%	18.4µM*
NC(=O)C1CCN(c2oc(-c3cccs3)nc2S(=O)(=O)c2ccc(Cl)cc2)CC1	-54.7*	-7.2%	5.5%	11.0%	-4.3%	0.5%
CCOc1ccc(C(=O)c2cn(CC(=O)Nc3ccc(OC)cc3)c3cc4c(cc3c2=O)OCCO4)cc1	/	-0.7%	1.3%	?	3.1%	-26.4%
CC(=O)c1ccc(N2CCN(C(=O)C3CCN(S(=O)(=O)c4c(C)noc4/C=C/c4ccc(C)cc4)CC3)CC2)cc1	/	?	4.1%	6.51µM*	-1.1%	2.59µM*
Cc1ccc(C(C)C)c(OCCn2cc(C(=O)c3ccco3)c3ccccc32)c1	/	-26.9%	3.2%	18.4µM*	-9.0%	14.6µM*
C=C(C)C(=O)c1cccs1	/	/	8.7%	/	/	/
COc1ccc(CC(=O)Nc2ccc(S(=O)(=O)N(C)C3CCN(C)CC3)cc2)cc1	15.3	2.7%	0.1%	?	-4.7%	-10.7%
CCCCNc1c(-c2ccc(-c3cccc(Cl)c3)cc2)nc2ccccn12	-26.1	?	5.1%	?	-21.2%	?
COc1cnc(-c2ccccn2)nc1Oc1ccc(F)cc1F	15.9	?	5.9%	10.3µM*	-29.8%	3.66µM*
CNc1cccnc1C=NNC(N)=S	80.3	?	/	1.16µM*	-7.5%	0.92µM*
O=C(Nc1ccccc1)Nc1cc([N+](=O)[O-])ccc1F	-5.5	4.8%	0.0%	-0.2%	-4.7%	?
O=C(Nc1ccc2c(c1)OCCO2)C1C(=O)Nc2ccccc2C(=O)N1C1CCCCC1 (centres undefined)	-15.0	/	/	-19.8%	/	-13.4%
CCOC(=O)C1(CC2CC2)CCN(Cc2ccc(C(=O)OC)cc2)CC1	4.6	-12.0%	2.4%	?	-28.4%	23.1µM*
CC(=O)[C@H]1CCC2C3CC=C4C[C@@H](OS(=O)(=O)O)CC[C@]4(C)C3CC[C@@]21C (some centres undefined)	/	/	9.5%[56.1 µM]	/	/	/
O=C(CCl)Nc1ccc(S(=O)(=O)NC2=NCCCCC2)cc1	-96.2*	?	0.0%	18.4µM*	-95.2%	13µM*
COc1ccc(CNCc2cc(C)c(OC)cc2C)c(OC)c1	-63.0*	-20.9%	/	14.6µM*	-43.6%	11.6µM*
COc1ccc(CC2(CO)CCN(Cc3cccc(OC)c3OC)CC2)cc1	-4.4	4.7%	6.0%	-28.8%	-1.1%	-5.9%
CCCc1nnc(NS(=O)(=O)c2ccccc2)s1	19.5	11.4%	/	?	11.8%	-7.1%
CCCCCSc1nnc2c(n1)OC(c1cccn1C)N(C(C)=O)c1ccccc1-2 (centres undefined)	-74.4*	-27.7%	7.8%	-16.0%	4.2%	-15.4%
CCOc1cc(N2CCOCC2)c(OCC)cc1NC(=O)c1ccc(-n2ccnc2)c([N+](=O)[O-])c1	12.3	3.2%	8.4%	-29.6%	-11.2%	14.6µM*
CC(Cc1cccnc1)NC(=O)c1cc(COc2ccc(F)cc2Cl)on1 (centres undefined)	-14.1	?	6.1%	20.6µM*	9.1%	23.1µM*
O=C(CN1CCN(c2ccccc2O)CC1)Nc1ccc2c(c1)OCCCO2	-50.5*	-22.5%	4.3%	-3.4%	-2.9%	13.2%
COc1ccccc1NC(=O)C1=C(C)Nc2nc(SCc3ccccc3Cl)nn2C1c1ccccn1 (centres undefined)	/	1.3%	0.0%	?	-6.9%	?
NC(=O)CSc1nnc(NC(=O)c2ccc(S(=O)(=O)N3CCCCC3)cc2)s1	4.8	-2.4%	-13.2%	-1.6%	-3.9%	?

High-throughput results as filed in PubChem BioAssay.
